# Experimental data reported in PubChem BioAssay AID2100 (National Center for Advancing Translational Sciences (NCATS), 2009).
# Hit rate of the full screen: of about 300,000 compounds, about 1,200 (0.4%) were called active. Another 3% or so got no clear call; they are omitted. The full list was thinned out, with actives kept by preference. Unmarked numbers belong to inactive results. Calls follow the shape of the dose curve; as a rule, active = well fitted inhibition curve with a large enough effect; inconclusive = small, poorly fitted or top-dose-only effect, or another doubt; inactive = no such curve, though single readings can be large or run the other way.
# Target: Lysosomal alpha-glucosidase (Homo sapiens) (UniProt P10253)
# Assay: qHTS Assay for Inhibitors and Activators of Human alpha-Glucosidase Cleavage of Glycogen;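 also: the screen sought inhibitors and activators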;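 as to activity change, negative = inhibition: 0% = full enzyme reaction and -100% = no-enzyme basal signal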
# Conditions: recombinant GAA, glycogen substrate, Amplex Red glucose oxidase fluorescence; series mostly up to 76.4 µM; activity change, negative = inhibition: at the top concentration
# From the text: NIH Chemical Genomics Center [NCGC] NIH Molecular Libraries Probe Production Centers Network [MLPCN] MLPCN Grant: R03 MH084841-01 Assay Submitter (PI): Wei Zheng NCGC Assay Overview: Alpha-glucosidase is responsible for the hydrolysis of terminal, non-reducing 1,4-linked alpha-D-glucose residues, which releases alpha-D-glucose. It is a lysosomal hydrolase that is required for the degradation of a small percentage (1-3%) of cellular glycogen in humans. Deficiency of this enzyme results in glycogen-storage disease type II (GSDII), also referred to as Pompe disease, an autosomal recessive disorder. Structurally normal glycogen is accumulated in the lysosomes and cytoplasm in affected patients, primarily in muscle tissues. Excessive glycogen storage within lysosomes may interrupt normal functioning of other organelles and leads to cellular injury. In turn, this leads to enlargement and dysfunction of the entire organ involved (eg: cardiomyopathy and muscle weakness). It has been reported that the improper folding and trafficking of alpha-glucosidase resulting from genetic mutations may account for a significant number of Pompe patients. […] We optimized this alpha-glucosidase assay in 1536-well plate format for identification of novel small molecule inhibitors or activators with structures other than the sugar analogs in order to develop new pharmacological chaperones. Previous assays of alpha-Glucosidase have utilized a non-natural fluorescent substrate to probe enzyme activity. The present assay measures enzyme activity on glycogen using a coupled-assay system to glucose oxidase.
# NCGC Assay Protocol Summary: This is an enzyme assay using glycogen from bovine liver (Sigma catalog #: G0885) as the substrate and recombinant human alpha-glucosidase as the enzyme preparation. Upon hydrolysis of the substrate, the glucose product can be detected using the Amplex Red Glucose Oxidase Assay Kit (Invitrogen catalog #: A22189). The product of this reaction can be read with a fluorescence plate reader with an excitation at 573 nm and an emission at 610 nm. Data were normalized to the controls for basal activity (without enzyme) and 100% activity (with enzyme). The AC50 values were determined from concentration-response data modeled with the standard Hill equation. Assay buffer for enzyme reaction: 50 mM citric acid (titrated with potassium phosphate to pH 5.0), 0.01% Tween-20 (pH 5.0 is an optimal condition for this enzyme assay) Assay buffer for Amplex Red reaction: Tris-HCl, pH 7.5 1536-well assay protocol for the alpha-glucosidase assay: (1) Add 2 ul/well alpha-glucosidase enzyme solution (4 nM final) (2) Add 23 nL compounds in DMSO solution. The final titration was 0.7 nM to 77 uM. (3) Add 1 ul of glycogen substrate solution (30 ug) (4) Incubate at 37 C for 40 min (5) Add 2 ul tris-HCl buffer with Amplex Red reagents (6) Incubate 45 min at room temperature. (7) Detect the assay plate in a ViewLux plate reader (PerkinElmer) with Ex=573 nm and Em=610nm. Keywords: Alpha-glucosidase, Pompe Disease, pharmacological chaperone, chaperone therapy, high throughput screening, alpha-glucosidase inhibitor, MLSMR, MLSCN, NIH Roadmap, qHTS and NCGC
# Potency is read from the fitted curve at half-maximal effect.
Structure (SMILES),"activity change, negative = inhibition",Potency
Cc1ccc(NC(=O)N(Cc2ccc3c(c2)OCO3)C2CCN(Cc3ccccc3)CC2)cc1F,-5.75% [at 76.3 µM],–
Cn1cc(/C=C/c2nc3ccccc3c(=O)n2-c2ccccc2)c2ccccc21,-5.95% [at 76.3 µM],–
Oc1cc2c(cc1CN1CCN(c3ccccc3)CC1)OCO2,–,2 µM (active)
CC(C)c1ccc(O)c(CN2CCN(c3ccccc3)CC2)c1,13.9%,–
Fc1ccc(N2CCN(Cc3ccc4c(c3)OCO4)CC2)cc1,-3.55%,–
